# Screens as filed in PubChem.
# This is a sample that favours compounds with a hit; in the whole collection about 1% have one here.
# SSB-PriA inh: K. pneumoniae PriA-SSBct interaction inhibition; AlphaScreen SSBct-PriA binding, biotinylated peptide; actives 0.6% (n = 430,000); inhibition, % at 33 µM; in the data active = inhibition mostly above about 37%, no sharp cut-off; inactive = mostly below about 20%;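 also: plate controls were negative control peptide for no effect and reference peptide for full effect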
# Sa RN4220 lethal: S. aureus RN4220 growth inhibition | OD600, 16 h | inhibition, % (no concentration beside the values) | actives 0.33% (n = 330,000) | AID 1259311; in the data active = inhibition above about 85%;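 also: plate controls were untreated cells for no effect and reference antibiotic for full effect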
# ugtP null kill: kills S. aureus RN4220 lacking UgtP. S. aureus RN4220 ugtP deletion, OD600 growth, 16 h. growth inhibition, % (concentration not given with the values). actives 0.54% (n = 330,000). AID 1259309; in the data active = growth inhibition above about 68%;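 also: plate controls were untreated wells for no effect and antibiotic for full effect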
# * marks the source's active call; other numbers are inactive results; i = inactive; nt = no result shown; + = active, no number.
SMILES,SSB-PriA inh,Sa RN4220 lethal,ugtP null kill
C/C(=N/O)c1ccc2c3ccccc3n(C)c2c1,-13,nt,nt
Cc1nn(C)c(C)c1NC(=O)Nc1ccc(Cl)c(Cl)c1,-2,+,89
Clc1cccc(NN=Cc2ccc(N3CCOCC3)cc2)c1,-5,1,0
CC(Oc1ccccc1)C(=O)N1CCN(c2nccn2-c2cccc(Cl)c2)CC1 (stereo not drawn),29,nt,nt
Cn1cccc1C(CNS(=O)(=O)Cc1ccccc1F)N1CCc2ccccc2C1 (stereo not drawn),17,nt,nt
CC1(C)CC1C(=O)Nc1ccc([N+](=O)[O-])cc1Br (stereo not drawn),15,6,9
CCOC(=O)N1CCN(Cc2ccc(O)c3ncccc23)CC1,88*,1,-13
O=C(NN=Cc1ccc([N+](=O)[O-])o1)c1ccccc1NS(=O)(=O)c1cccs1,nt,100*,100*
COc1cc(C(=O)NCCc2ccc(F)cc2)ncn1,-41,nt,nt
O=c1c(-c2nc(-c3cnccn3)no2)cccn1Cc1ccccc1Cl,-7,nt,nt
CC(Nc1cc(N2CCN(C(=O)C(C)(C)C)CC2)ccc1[N+](=O)[O-])c1ccccc1 (stereo not drawn),41*,-2,-18
CC(=O)CCc1oc2ccc(C)cc2c1-c1ccccc1,-20,17,14
O=[N+]([O-])c1nn(-c2ccc3c(c2)OCCO3)n(O)c1=Nc1ccc(Cl)cc1,21,37,22
O=c1c2ccccc2nc(/C=C\c2ccccc2[N+](=O)[O-])n1-c1ccccc1O,11,49,23
O=C(Nc1ccc2c(c1)N(S(=O)(=O)c1ccc(F)cc1)CCC2)Oc1ccccc1,-10,nt,nt
O=[N+]([O-])c1cc(C(F)(F)F)cc([N+](=O)[O-])c1Sc1cccc2cccnc12,56*,nt,nt
c1ccc(-c2nnc(SCC3CCCO3)nc2-c2ccccc2)cc1 (stereo not drawn),-14,0,9
OC(CNCC(c1ccc(Cl)cc1Cl)c1c[nH]c2ccccc12)c1ccccc1 (stereo not drawn),12,100*,97*
CC1(C)Cc2ccccc2C(CCl)=N1,45*,nt,nt
N#CC(=NNc1cccc(Cl)c1)C(=O)c1ccccc1,15,100*,100*
Cc1cccc2sc(N(CCCn3ccnc3)C(=O)c3ccc(Cl)s3)nc12,21,nt,nt
COc1cc(OC)c(NCCC(=O)c2cccs2)cc1Cl,90,nt,nt
COc1cc2c(cc1OC)-c1c(OC)c(OC)cc3c1[C@H](C2)N(C)CC3,73*,nt,nt
O=C(/C=C/c1ccccc1Cl)Nc1nnc(C2CCCO2)o1 (stereo not drawn),7,nt,nt
Nc1nc2c(s1)C(=O)NCCC2,-2,nt,nt
SMILES,SSB-PriA inh,Sa RN4220 lethal,ugtP null kill
CCN(CC)S(=O)(=O)c1ccc(NN=Cc2cc(OC)ccc2O)nc1,-6,15,10
CC(=NNC(=S)N1CC2CCC(CC2)C1)c1cnccn1,-11,nt,nt
Cc1nc(C)c(C(=O)N2CC(Oc3nccs3)C2)s1,-6,nt,nt
CCOC(=O)c1ccc2c(c1)n(CC)c(/C=C/N(C)c1ccccc1)[n+]2CC,-7,19,6
Cn1c(C(F)(F)F)nn(CCNS(=O)(=O)CCN2C(=O)CCCC2=O)c1=O,0,nt,nt
C=CCNC(=O)C(=O)NCCc1ccc2c(c1)CCCN2CCC,29,nt,nt
CC1CCN(C(=O)CSc2ncnc3sc4c(c23)CCC(C)C4)CC1 (stereo not drawn),-15,nt,nt
Cc1ccccc1OCC(=O)Nn1c(COc2ccccc2)nc2ccccc2c1=O,-5,110*,99*
Cc1nnc(CNC(=O)c2cc(-c3ccco3)on2)o1,-13,nt,nt
c1ccc(-c2nc(-c3ccccn3)c(-c3ccccn3)nc2-c2ccccn2)nc1,27,nt,nt
Cc1cccc(OCCOC(=O)C2CCN(S(=O)(=O)c3ccc(C)c(C)c3)CC2)c1,47*,3,13
COc1ccc(Cl)cc1C(=O)NNC(=S)NC(=O)c1cc(-c2ccccc2)nc2ccccc12,-14,93*,97*
CC(Oc1ccccc1)C(=O)Nc1nc(-c2ccccn2)cs1 (stereo not drawn),5,10,0
O=C(/C=C/c1ccco1)NC(=S)Nc1cccc(-c2nc3ccccc3o2)c1,6,15,98*
CC(C)NC(=O)C(=O)NCC1CCN(Cc2ccccc2)CC1,-13,nt,nt
CCCCCCCCCOC(=O)C1N2C(=O)[C@@H](NC(=O)COc3ccccc3)[C@H]2SC1(C)C (stereo partly drawn),-10,nt,nt
Nc1ccccc1Nc1ccccc1,64*,24,-3
Cc1csc(C(=O)NCCc2nc(-c3ccco3)cn2C)c1,-22,nt,nt
CCCCc1ccc(C(=O)O)nc1,87*,12,-6
S=C(NN=C(c1ccccc1)c1ccccn1)N(Cc1ccccn1)Cc1ccccn1,74*,nt,nt
c1coc(-c2nc(-c3ccco3)c(-c3ccco3)nc2-c2ccco2)c1,43*,9,15
Cc1sc2ncnc(N3CCN(c4ccc(Cl)c(Cl)c4)CC3)c2c1-c1ccc(F)cc1,8,nt,nt
Cc1onc(-c2ccccc2)c1C(=O)Nc1nnc(C(C)C)s1,-8,10,2
CSc1ccc(-c2noc(-c3sccc3S(=O)(=O)N(C)c3ccc4c(c3)OCO4)n2)cc1,-14,nt,nt
O=C(Nc1ccc(F)cc1)NC1(C(=O)NCc2ccc3c(c2)OCO3)CCCCC1,-10,37,100*
SMILES,SSB-PriA inh,Sa RN4220 lethal,ugtP null kill
Nc1ccccc1Nc1cc(-c2ccccc2)nn1-c1ccccc1,60*,-4,-3
COc1ccc(-c2cn3c(CC(=O)Nc4cccc(C)c4)csc3n2)cc1,11,nt,nt
Cc1cn2nc(C(=O)Nc3ccc(Cl)cc3C(F)(F)F)cc2c(=O)[nH]1,0,nt,nt
Oc1ccc(COCc2ccccc2)c2cccnc12,84*,9,-1
CCCc1nnsc1C(=O)NC[C@H](O)c1ccoc1,-8,nt,nt
CCCCCCCC(=O)NNC(=O)c1c(O)c2ccccc2n(CCC)c1=O,-2,98*,78
Cc1cc(C(=O)Nc2ccncc2)ccc1[N+](=O)[O-],26,2,3
O=C(Nc1nc(-c2ccccn2)cs1)c1c[n+]2cccnc2[nH]1,99*,nt,nt
CCCCCn1c(=O)c(C(=O)Nc2cc(C)ccn2)c(O)c2ccccc21,12,42,37
COc1ccc(/C=C/C(=O)c2c(O)cc(C)oc2=O)c(OC)c1,-8,-16,100*
N#Cc1ccccc1Sc1ccccc1C(=O)Nc1nc(-c2ccccn2)cs1,34,nt,nt
CC(=O)/C(N=Nc1cc2c(cc1[N+](=O)[O-])OCCO2)=C(\C)O,nt,1,-4
O=S(=O)(NCCC1=CCCCC1)c1ccc(C2CCCCC2)cc1,1,nt,nt
Cc1cc(CCNC(=O)c2ccc(S(=O)(=O)N3CCCC3)cc2)on1,-13,nt,nt
Cc1c(Cl)ccc2sc(N(Cc3ccccc3)C(=O)c3ccn(C)n3)nc12,-5,nt,nt
O=C(CSc1cccc2cccnc12)N/N=C/c1ccc(Br)cc1,i,nt,nt
CCn1c(=O)c(C(=O)CN2c3ccccc3CC2C)c(N)n(Cc2ccccc2)c1=O (stereo not drawn),39*,-5,-5
CCC(CO)Oc1cc(NCc2ccc(Cl)cc2Cl)c2ncn(C(C)C)c2c1 (stereo not drawn),39*,12,-22
c1coc(Cn2c(SCc3nc4ccccc4[nH]3)nnc2-c2cnccn2)c1,6,-1,5
O=C(Nc1nc(-c2ccccn2)cs1)c1ccc(Cl)cc1[N+](=O)[O-],110*,nt,nt
COc1ccc(C[C@](C)(O)CNC(=O)c2cn(C)nn2)cc1,-1,nt,nt
